Values joined by “and” are separate entries in the source; they are usually repeats but may differ in a detail not shown here. Equal entries are not always repeated. Unmarked numbers belong to inactive results. The call rests on the fitted dose curve; in most records, active means well fitted activation curve with a large enough effect; inconclusive means small, poorly fitted or top-dose-only effect; inactive means flat fitted curve, though single readings scatter.

Chain of Peroxisome proliferator-activated receptor alpha (Homo sapiens) (Q07869 whole entry, looked up, the tested form may be a part): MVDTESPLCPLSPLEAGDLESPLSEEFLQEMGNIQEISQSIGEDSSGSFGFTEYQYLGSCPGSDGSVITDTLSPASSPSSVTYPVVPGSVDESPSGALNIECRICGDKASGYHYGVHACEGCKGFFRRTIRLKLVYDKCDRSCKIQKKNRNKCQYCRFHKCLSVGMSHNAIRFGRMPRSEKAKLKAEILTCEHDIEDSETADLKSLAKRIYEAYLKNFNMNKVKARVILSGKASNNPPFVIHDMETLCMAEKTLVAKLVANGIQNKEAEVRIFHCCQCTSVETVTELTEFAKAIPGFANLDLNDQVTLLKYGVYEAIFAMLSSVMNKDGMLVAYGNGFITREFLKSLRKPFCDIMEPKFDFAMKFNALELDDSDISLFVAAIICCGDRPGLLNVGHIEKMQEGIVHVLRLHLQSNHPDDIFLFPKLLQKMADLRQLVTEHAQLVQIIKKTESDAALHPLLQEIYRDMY

This assay addresses Peroxisome proliferator-activated receptor alpha (Homo sapiens) (UniProt Q07869). Kind of assay: qHTS assay for small molecule agonists of the peroxisome proliferator-activated receptor alpha (PPARalpha) signaling pathway (AID 651778). Further: % of control where 0% means no effect. The note with it: PathHunter PPARalpha complementation, chemiluminescence, 6 h; stronger effect = higher value. The method in brief: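 Enzyme-fragment complementation assay in which ligand-bound PPARalpha translocates and forms an active enzyme that generates chemiluminescence. Cells were plated overnight, exposed to compound for 6 hr at 37 C, and then given detection reagent for 60 min at room temperature.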
In the case of `O=[N+]([O-])c1ccc(NCCO)c(OCCO)c1`, the max response was -4.01%.

As for `ClC/C=C/CCl`, the max response is 1.16%.

In the case of `Cc1cscn1`, the max response was -1.32%.

For the compound `CCCCCCCN`, the max response was -4.9%.

Turning to `CC(C)(O)CCC(C)(C)O`, the max response was -3.81%.

In the case of `Nc1cccc(S(=O)(=O)O)c1`, the max response is -1.84%.

`O=Cc1c(Cl)cccc1Cl`: the max response is 25.1%.

For the compound `Oc1c(Cl)ccc(Cl)c1Cl`, the max response was 6.63%.

Take `COC(=O)CCCC(=O)OC`: the max response is -1.53%.

Take `O=c1[nH][nH]c(=O)c2cc([N+](=O)[O-])ccc12`: the max response is -4.9%.

On to `C=Cc1ccccn1`, for which the max response is 0.108%.

For the compound `Nc1ccc([N+](=O)[O-])c(N)c1`, the max response is -0.849%.

In the case of `Nc1cccc(N)c1`, the max response is -0.676%.

On to `CSc1ccc(C=O)cc1`, for which the max response was -3.7%.

Turning to `Cc1ccc([N+](=O)[O-])c(N)c1`, the max response was -3.68%.

As for `COc1ccc(N)c(OC)c1`, the max response was 4.7%.

With `C=CCCCC`, the max response is -2.42%.

Take `C=CC(=O)NC(C)C`: the max response is -6.08%.

For `C/C(C=O)=C/c1ccccc1`, the max response is -3.84%.

For `CCCCCCCCN`, the max response is -3.65%.

Regarding `C=CCCC`, the max response is -5.85%.

As for `C=CCCCCCC`, the max response was -3.21%.

`Cc1ccccc1C=O`: the max response was -2.49%.

As to `CCN(CC)c1cccc(O)c1`, the max response was -5.23%.

As to `Cc1c(N)cccc1N`, the max response was 0.845%.

Regarding `CC(=C/C=C/C(C)=C/C=C/C=C(C)/C=C/C=C(C)/C=C/C(=O)O)/C=C/C(=O)O`, the max response is 2.34%.

In the case of `Fc1ccccc1`, the max response is 1.57%.

`NC(=S)NNC(N)=S`: the max response is 0.409% and -1.13%.

Consider `CCNc1cc(O)ccc1C`, for which the max response was -6.44%.

Turning to `Cc1ccc(C#N)cc1`, the max response was 0.216%.

In the case of `c1ccc2n[nH]nc2c1`, the max response is -6.33%.

Take `Nc1cccc2c(=O)[nH][nH]c(=O)c12`: the max response was 0.513%.

Regarding `Cc1c(N)cccc1[N+](=O)[O-]`, the max response is -5.39%.

With `O=C1OC(=O)c2c(Br)c(Br)c(Br)c(Br)c21`, the max response is 0.713% and 0.326%.

Turning to `CCCCC/C=C/C=C/C=O`, the max response is -2.99% and -1.24%.

As for `O=Cc1cccc(Br)c1`, the max response was -2.07%.

On to `O=Cc1ccc(CO)o1`, for which the max response is -3.35%.

For `C=CCn1c(=O)n(CC=C)c(=O)n(CC=C)c1=O`, the max response was -0.851%.

Take `CCCCCCCCCCCCC1CO1` (stereo not given): the max response was -4.01%.

In the case of `Cc1ccc(C(=O)O)cc1`, the max response was 2.54%.

The record behind these values is PubChem BioAssay (NCATS).
